We go through 101 compounds from ChEMBL document CHEMBL4513216, “Probing the Open Global Health Chemical Diversity Library for Multistage-Active Starting Points for Next-Generation Antimalarials” (ACS Infect Dis, 2020).

About 8,600 (12%) of roughly 69,000 compounds showed an effect of 50% or more. The entries come from a sample that favours strong results as a whole.

The test system of the test is Plasmodium berghei. Description: Screen against P. berghei liver stage (PbLuc), transformed with Luciferase, at 10uM. The test is classed as functional, HepG2. Conditions: tested at 10 uM.
On to `Cc1cccnc1CNC(=O)CC1C(=O)NCCN1CC(C)(C)C` (stereo unspecified), for which the INHIBITION was 6.29%.
Turning to `COc1ccc(N2CCC(NC(=O)c3sccc3C)CC2)cc1`, the INHIBITION amounted to 45%.
As to `O=C(N[C@@H]1CN(Cc2cccc3[nH]ccc23)C[C@H]1O)c1cscn1`, the INHIBITION was -10.8%.
For the compound `COCc1cccc(C(=O)N2C[C@@H]3CC[C@H]2CN(Cc2cscn2)C3)n1`, the INHIBITION is recorded as -38.6%.
With `CN(Cc1ccc2c(c1)OCO2)Cc1nc(-c2ccco2)no1`, the INHIBITION is listed as 15%.
As for `CN(C(=O)CN1CCCC1Cc1ccccc1)c1ccccc1` (stereo unspecified), the INHIBITION is given as 68%.
The value for `O=C(COC[C@@]12CCC[C@@H]1CN(C1CCCC1)C2)N1CCCC1` was 34.9%; that for `Cc1ccc(-c2nc3c([nH]2)CCNC3C(=O)O)c2cccnc12` (stereo unspecified) was -6.83%; that for `COc1c(C)cnc(CN2CCCCC2CCN2CCOCC2)c1C` (stereo unspecified) was 56.1%.
With `CCn1cc2c(n1)CN(Cc1ccc(F)cc1)CC2COCC1CC1` (stereo unspecified), the INHIBITION stood at 70.7%.
As for `CCc1nc(-c2cncnc2C2CCCNC2)no1` (stereo unspecified), the INHIBITION was 20.25%.
Turning to `CCc1ccc(C(=O)NC2CCCN(c3ccn(C)n3)C2=O)o1` (stereo unspecified), the INHIBITION worked out at 20.3%.
Regarding `Cc1ccc2c(c1)OC(C)CN2C(=O)c1c[nH]c(C)cc1=O` (stereo unspecified), the INHIBITION is on record as 26.9%.
`Cc1nn(CC(=O)NCc2cc3n(n2)CCCN(CC(C)C)C3)cc1Cl`: the INHIBITION is recorded as 58.7%.
As for `Cn1cc(CN2CCCC23CCN(C(=O)c2ccccn2)CC3)cn1`, the INHIBITION was determined as -17.1%.
For the compound `Cc1ccc(C(=O)NS(=O)(=O)Cc2ccccc2)cc1S(C)(=O)=O`, the INHIBITION was 1.98%.
Consider `Cc1nc(CN(Cc2ccccc2F)C2CCC2)no1`, for which the INHIBITION is recorded as -16.6%.
Turning to `Cc1ccc(S(=O)(=O)N2CCCCC(N3CCN(C)CC3)C2)cc1F` (stereo unspecified), the INHIBITION is recorded as 71.3%.
`Cc1cccc(I)c1C(=O)NCc1ncc[nH]1`: the INHIBITION was determined as 8.08%.
Take `COc1ccc(NC(=O)c2ccc[nH]2)c(N2CCN(C(C)=O)CC2)n1`: the INHIBITION turned out to be 6.8%.
As for `O=C(c1cc(C2CC2)on1)N1C[C@@H]2COC[C@]2(COc2cccnc2)C1`, the INHIBITION worked out at 72%.
Consider `COc1ccc(C)cc1NC(=O)C1CSc2ncc(C)c(=O)n2C1` (stereo unspecified), for which the INHIBITION was determined as 5.36%.
Consider `CN(C)c1ncnc2c1CCN(Cc1nccs1)CC2`, for which the INHIBITION is on record as -12.1%.
On to `CCC1CCC(NCCN2CCOCC2)CC1` (stereo unspecified), for which the INHIBITION came to 49.4%.
As for `CNc1cc(N2CCCC2CNCc2csc(C)n2)ncn1` (stereo unspecified), the INHIBITION is recorded as 29.425%.
`Cc1ccc(NC(=O)Cn2cc(I)cn2)cc1C`: the INHIBITION came out at 66.5%.
As to `COCC(=O)N1CCCN(c2ncnc3c2CCNCC3)CC1`, the INHIBITION was 11.7%.
Take `O=C(c1cccc(C2CCNC2)c1)N1CCC(c2ccncc2)CC1` (stereo unspecified): the INHIBITION is given as -19.1%.
For `CCc1ccc(O)c(C(=O)N2CCN(CC(=O)N(CC)CC)CC2)c1`, the INHIBITION worked out at 56.6%.
Regarding `COCC(=O)N1CCC2(CC1)CCN(Cc1ccccn1)C2=O`, the INHIBITION was 42.1%.
The same measure for `Cc1noc(C(C)N2CCN(CCc3ccncc3)CC2)n1` (stereo unspecified): -11.9%; for `NC(=O)C1(CNC(=O)CCc2ccc(Cl)s2)CCOCC1`: 13.8%.
The same measure for `CCOc1cc(CNc2cc(-c3nc(C)no3)ccn2)ccc1OC`: 1.84%; for `COCC1CN(Cc2ccncc2)Cc2nn(C)cc21` (stereo unspecified): -5.05%.
As to `CCN1C[C@@H]2CN(C(=O)C3CC=CC3)C[C@@H]2C1=O`, the INHIBITION is 15.7%.
In the case of `c1ccc(Cc2noc(-c3ccc(NCC4CCCOC4)nc3)n2)cc1` (stereo unspecified), the INHIBITION is 18.8%.
In the case of `CCN(CC)CCNc1nc(C(C)C)nc2c(C)nn(CC)c12`, the INHIBITION was 44.9%.
Consider `O=C(c1ccnnc1)N1C[C@H](OCC2CCOCC2)[C@H]2OCCC[C@H]21`, for which the INHIBITION is on record as 4.68%.
As to `CN1CC(C(=O)Nc2ccc(OCC(F)(F)C(F)F)nc2)CC1=O` (stereo unspecified), the INHIBITION is recorded as -14.6%.
On to `Cc1cnn(C2CCCN(C(=O)Cc3ccc4c(c3)CCO4)C2)c1` (stereo unspecified), for which the INHIBITION came out at 31.8%.
Regarding `Cc1ccc2c(c1)C(N(C)C)CC21CCN(CCO)CC1` (stereo unspecified), the INHIBITION is reported as -57.1%.
On to `Cc1nn(C)c(N(C)C)c1CNCc1ccc(Cn2cncn2)cc1`, for which the INHIBITION is -56.7%.
As for `N#Cc1cccnc1N1CCCC(CO)(CCOc2ccccc2)C1` (stereo unspecified), the INHIBITION worked out at 23.8%.
As to `O=C(CCn1ncc2ccccc21)N1CCCC(Cc2cccnc2)C1` (stereo unspecified), the INHIBITION was found to be 53%.
Turning to `COCc1nccc(C2CCCN(Cc3cccc(F)c3)C2)n1` (stereo unspecified), the INHIBITION amounted to 20.9%.
As for `CCC(CC)Cn1ncc(N2CCOCC2)cc1=O`, the INHIBITION is 23.8%.
Consider `Fc1cccc(N2CCCC3(CN(Cc4ccco4)CCO3)C2)c1` (stereo unspecified), for which the INHIBITION came to 80%.
Regarding `CCCN1CCCC2(CCN(S(=O)(=O)c3cc(C)nn3CC)C2)C1=O` (stereo unspecified), the INHIBITION stood at 21.2%.
The same measure for `Cc1noc(C)c1CNCC1Cn2nncc2CO1` (stereo unspecified): 40.3%.
With `O=C(N[C@@H]1CN(Cc2cccs2)[C@@H]2COC[C@@H]21)C1CCC1`, the INHIBITION is recorded as -0.804%.
For the compound `CCNC(=O)[C@@H]1C[C@@H](NC(=O)c2ccsc2)CN1CCCSC`, the INHIBITION is recorded as -16.9%.
As to `COc1ccc(-n2ccc(C(=O)NCCN3CCCC(C)C3)n2)cc1` (stereo unspecified), the INHIBITION came out at 62.1%.
Regarding `O=C(CCC1CCCN(C(=O)CCc2ccc(F)c(F)c2)C1)NC1CC1` (stereo unspecified), the INHIBITION came out at 75.4%.
For the compound `O=C(CN1CCCC1Cn1cncn1)NCCOc1ccc(F)cc1` (stereo unspecified), the INHIBITION worked out at 42.9%.
Take `CN1[C@@H](c2ccccc2)[C@@H](C(=O)NCc2ccncc2)C[C@@]1(C)C(=O)O`: the INHIBITION came out at 39.6%.
On to `O=C1CSC(c2ccc(F)c(Cl)c2)c2c(n(C3CCOCC3)[nH]c2=O)N1` (stereo unspecified), for which the INHIBITION is 72.8%.
Take `Cc1ncsc1C(=O)N1CCCC1c1c(C)nn(C)c1Cl` (stereo unspecified): the INHIBITION is reported as -0.96%.
Take `Cc1nc(CN(C)C2CCN(Cc3nc4ccccc4s3)C2)no1` (stereo unspecified): the INHIBITION amounted to 60%.
On to `Cc1cccc(CN2CCc3onc(CO)c3C2)n1`, for which the INHIBITION was found to be 28.5%.
The same measure for `CCc1ccc(C(=O)NC2CCc3nc(C)cn3C2)o1` (stereo unspecified): 2.75%; for `CN1CCN([C@@H]2CCN(C3CCOCC3)[C@H]2Cc2cnn(C)c2)CC1`: -8.85%; for `COc1ccccc1-c1ccc(C2CCCN(C(C)=O)C2)nc1` (stereo unspecified): 19.4%.
The value for `Cn1ccc(C(=O)N2CCC3(CC2)CC(Nc2cnccn2)CO3)n1` (stereo unspecified) was -4.26%; that for `Cc1ccc(F)c2c1CCCN2CC(=O)NC1CCS(=O)(=O)C1` (stereo unspecified) was 45%.
The same measure for `COCc1ccc(CNc2cnn(C(C)(C)C)c(=O)c2Cl)cc1`: 54.7%; for `COCc1nn(C)c2c1CCN(Cc1cnn(C)c1)C2`: -17.1%; for `c1ccc(CN2CCCC(c3nccnc3-n3ccnc3)C2)cc1` (stereo unspecified): 33.5%.
In the case of `CC(C)N1CC(c2ccnc(Nc3nccs3)n2)C1`, the INHIBITION was 29.49%.
Turning to `Cc1cc(C(=O)N2CCn3cc(CN4CCOCC4)nc3C2)no1`, the INHIBITION was determined as 68.4%.
For `Cc1cc(C)n(C2CN(c3ncnc4c3CCNCC4)C2)n1`, the INHIBITION was 40.5%.
The value for `CC(C)C(Sc1nccn1C1CC1)C(=O)NCc1cccnc1` (stereo unspecified) was 0.411%; that for `Cc1cnn(CC2CCCN2Cc2cc(C)on2)c1` (stereo unspecified) was 4.585%.
`COc1c(CNCC(O)c2cccc(F)c2)c(C)nn1C` (stereo unspecified): the INHIBITION was -47.6%.
Consider `Cc1ccc(C(=O)NCC(O)c2ccc(F)c(F)c2)c(=O)[nH]1` (stereo unspecified), for which the INHIBITION was 26.6%.
On to `Cc1ccc(OCCN(C)C(=O)NC(C)c2nncn2C)cc1` (stereo unspecified), for which the INHIBITION is given as 21.5%.
Turning to `CCC1CN(CC(=O)NCCN(CC)CC)c2ccccc2S1` (stereo unspecified), the INHIBITION is reported as 19.4%.
For `Cn1cc(CN2CC[C@H]3C[C@H](c4nc(C5CC5)cs4)O[C@@H]3C2)cn1`, the INHIBITION came out at 41.8%.
For `CCN(Cc1ccc2cccc(O)c2n1)CC1CCCO1` (stereo unspecified), the INHIBITION is on record as -13.5%.
As to `COc1cc(C)ccc1OCc1nc(C(=O)N2CCCO2)co1`, the INHIBITION is given as 67.5%.
The same measure for `Cc1nccn1CCC1CCCCN1C(=O)c1ccc2nonc2c1` (stereo unspecified): -17.5%; for `O=C1CC(c2ccccc2)C2(CCN(CC3CC3)CC2)N1` (stereo unspecified): 31.2%; for `CCN1CCC(CC(=O)N2CCN(c3ccccc3OC)CC2C)CC1` (stereo unspecified): 21.2%.
The value for `CNC(=O)CC1c2cccnc2C(=O)N1Cc1ccccc1` (stereo unspecified) was 19.2%; that for `Cc1ccc(C(=O)N2CCC(O)(CN3CCc4ccccc4C3)C2)s1` (stereo unspecified) was 51.5%.
Take `COCC(=O)N1CC[C@@H](N2CCN(C)CC2)[C@@H]1Cc1ccccc1`: the INHIBITION came to 41.6%.
On to `Cc1ccc(CNC(=O)Cn2c(=O)c3cccnc3n2C)cc1F`, for which the INHIBITION is listed as 47.2%.
As for `Cn1ccnc1C(NCc1csc(Br)c1)c1ccccc1` (stereo unspecified), the INHIBITION was determined as 51.6%.
For `COc1ccc(C(=O)CCc2nc(C3CC3)no2)cc1F`, the INHIBITION is on record as -19.1%.
For the compound `CCC1c2ccsc2CCN1C(=O)NCc1cccnc1N(C)C` (stereo unspecified), the INHIBITION was determined as 16.97%.
As to `COCCN1CCN(Cc2ccncc2)[C@H]2CS(=O)(=O)C[C@H]21`, the INHIBITION is listed as 63.5%.
Take `Cc1ccc2c(c1)CCCN2C(=O)c1cncc(Br)c1`: the INHIBITION came to 6.88%.
Take `Cn1ccnc1CN1CCC2(CC1)CCN(Cc1ccoc1)C2`: the INHIBITION worked out at -37.4%.
Regarding `Fc1ccc2c(C3=CCN(Cc4nnc(C5CCC5)o4)CC3)c[nH]c2c1`, the INHIBITION is 34.6%.
Regarding `O=c1n(Cc2ccc(C(F)(F)F)cc2)nc2ncccn12`, the INHIBITION was found to be -80.9%.
Regarding `O=C(CC1C=CCC1)Nc1ncn(CC(=O)N2CCCCCC2)n1` (stereo unspecified), the INHIBITION turned out to be 50.6%.
As for `COc1ccc(C(C#N)NC(=O)Cc2ccc(F)c(F)c2)c(OC)c1` (stereo unspecified), the INHIBITION amounted to 17.7%.
Turning to `CCN(c1ccc(C(=O)NCc2ccnc(C)n2)cc1)C(C)C`, the INHIBITION was 0.433%.
The value for `CCc1ccc(C(C)NC(=O)CN(C)Cc2ccc(C)o2)cc1` (stereo unspecified) was -27%; that for `Cc1cc(NC(=O)CO)nn1-c1ccc(Cl)cc1Cl` was 19.8%.
`Cc1cc(NC(=O)NCC(c2ccc(C)o2)N2CCOCC2)n(C)n1` (stereo unspecified): the INHIBITION is 45.7%.
For the compound `CCC(CC)C(=O)N(C)CC(=O)Nc1ccc(Br)cn1`, the INHIBITION is recorded as 21.5%.
